This is a sample that favours compounds with a hit; in the whole collection about 1.8% have one here.
TSHR antagonist = antagonists of human thyroid stimulating hormone receptor; activity change, negative = inhibition, % at 11.5 µM; 0.2% of 330,000 active; TSHR-expressing cells, TSH-stimulated cAMP HTRF, 2 h; stronger effect = lower value;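 active means activity change below a set negative limit, meaning inhibition stronger than a set level, cut at about -70% in these data; inconclusive means activity change between two set negative limits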
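TSHR-expressing cells, 200/well, pre-treated with compound, then stimulated with EC80 TSH (4nM final) for 2 hours at 37 deg C. cAMP measured by competitive HTRF: anti-cAMP cryptate antibody in lysis buffer plus cAMP-d2, read after 30 minutes at room temperature.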
PTHR1 ag = activates the human parathyroid hormone receptor PTHR1; 0.075% of 410,000 active; Q03431; Potency, µM (top dose mostly 115 µM), usual class: activators; HEK293 GP2 PTHR1 cells, GloSensor cAMP luminescence, 1 h; further: nearly all actives have a fitted effect of over 55% in size
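HEK-293-derived GP2 cells expressing PTHR1 and a GloSensor cAMP reporter, 3,000/well, plated overnight, given luciferin plus IBMX (each 0.5 mM as added) for 1 h at 37 °C, then compound for 1 h at 37 °C. Luminescence was read after 15 min at room temperature.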
GLP1R cytotox = cytotoxicity counter-screen for GLP-1 receptor inverse agonists; HEK293 cAMP-luciferase reporter cells, luminescence, 24 h; 0.13% of 410,000 active; Potency, µM (highest dose often 38.3 µM), actives largely listed as inhibitors;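 further: loss of luciferase light is scored as toxicity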
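Here, cytotoxicity is scored as loss of luminescence. The MLSMR collection was tested on cells seeded in medium containing 10% Nu serum, with a 24 hr compound exposure preceded by 12 hours of culture.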
GLP-1R inv ag = acts as inverse agonist at human GLP-1 receptor. HEK293 GLP-1R CRE-luciferase, luminescence, 24 h; GLP-1R form is constitutively active. P43220. AID 624417. 1.6% of 410,000 active. Potency, µM (series often up to 38.3 µM), usual class: inhibitors; further: nearly all actives have a fitted effect of over 55% in size
Target sequence (P43220 whole entry, looked up): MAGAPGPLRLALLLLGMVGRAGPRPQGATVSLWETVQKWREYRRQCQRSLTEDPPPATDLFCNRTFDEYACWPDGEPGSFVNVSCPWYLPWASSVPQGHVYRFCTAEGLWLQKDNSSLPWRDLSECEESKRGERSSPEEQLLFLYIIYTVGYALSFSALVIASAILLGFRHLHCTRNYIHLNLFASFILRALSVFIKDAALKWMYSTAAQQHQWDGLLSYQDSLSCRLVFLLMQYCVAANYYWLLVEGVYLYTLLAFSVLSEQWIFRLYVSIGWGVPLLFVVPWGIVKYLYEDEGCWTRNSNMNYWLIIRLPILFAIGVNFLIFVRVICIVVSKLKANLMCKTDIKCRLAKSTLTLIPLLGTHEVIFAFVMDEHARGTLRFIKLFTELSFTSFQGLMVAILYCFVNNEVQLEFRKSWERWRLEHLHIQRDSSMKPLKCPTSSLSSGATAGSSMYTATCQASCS
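Inverse agonists were sought by their lowering of basal cAMP reporter luciferase output in HEK293 cells stably carrying constitutively active human GLP-1R, after 24 h compound treatment.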
GLP-1R agonist = GLP-1 receptor (human) agonism; P43220; HEK293 GLP-1R CRE-luciferase, luminescence, 4-6 h; cells express a hypersensitive GLP-1R form; Potency, µM (highest dose often 45.6 µM), usual class: activators; 0.007% of 380,000 active
Each line names hits and unclear results; the compound was inactive in the other large screens; ! = not confirmed by another sample. Unless noted, the call rests on the fitted dose curve; in most records, active means well fitted curve in the direction sought with a large enough effect; inconclusive means small, poorly fitted or top-dose-only effect, or another doubt; inactive means no such curve, though single readings can be large; an effect the other way counts as inactive or inconclusive.

COc1cc(/C=C2/C(=O)NN(c3ccc(Cl)cc3)C2=O)cc(OC)c1O	GLP1R cytotox inconclusive, GLP-1R inv ag 4µM
O=C(Nc1ccc2c(c1)OCCO2)c1cccc(Cl)c1Cl	GLP-1R inv ag 11µM
CCOc1cccc(CC(=O)N2CCc3c([nH]c4ccccc34)C2c2ccccc2)c1OCC (centres undefined)	GLP-1R inv ag inconclusive (no result: TSHR antagonist, GLP-1R agonist)
CCCn1c(SCc2nc(-c3ccccc3OCC)no2)nnc1-c1ccc(Cl)cc1	GLP-1R inv ag 10µM (no result: TSHR antagonist, GLP-1R agonist)
O=C(/C=C/c1cn(-c2ccccc2)nc1-c1cccc(Cl)c1)N1CCN(c2ccccn2)CC1	GLP-1R inv ag 7.1µM
Cc1cccc(C)c1OCC(=O)N/N=C/c1cccnc1	GLP1R cytotox 13µM
CCOC(=O)Cn1cccc1-c1nc(-c2ccc(OC)cc2)c(-c2ccc(OC)cc2)s1	none (no result: TSHR antagonist, PTHR1 ag, GLP1R cytotox, GLP-1R inv ag)
CCCCNC(=S)NNC(=O)CCn1nc(C)c(Br)c1C	GLP1R cytotox 5.6µM
CCCSc1nc(N2CCOCC2)c2c(c1C#N)CC(C)(C)SC2	GLP-1R inv ag 10µM
O=c1c2c(nc(NCCO)n1CC1CCCCC1)-c1ccccc1CC21CCCC1	GLP1R cytotox inconclusive, GLP-1R inv ag 4µM
CCCCC1C(=O)NN(c2ccccc2)C1=O (centres undefined)	GLP-1R inv ag 1.8µM (no result: TSHR antagonist)
N#CNC(=Nc1ccccc1)SCc1ccc(C(=O)O)cc1	none
CSc1ncc(Cl)c(C(=O)N(Cc2ccc(N(C)C)cc2)Cc2ccco2)n1	GLP-1R inv ag inconclusive (no result: TSHR antagonist, GLP-1R agonist)
C=CCOc1c(Br)cc(CNc2ccc(NC(=O)CCC)cc2)cc1OCC	GLP-1R inv ag 8.9µM
COc1ccc(CCNC(=O)CCn2c(=O)c3ccccc3n(Cc3ccccc3)c2=O)cc1OC	none (no result: TSHR antagonist)
Cc1ccc(NC(=O)CN(C)C(=O)Cc2ccc(Cl)c(Cl)c2)cc1	GLP-1R inv ag 7.94µM
COc1ccc(C(C(=O)Nc2ccc(C(C)C)cc2)N(C)C(=O)Cc2cccs2)cc1 (centres undefined)	GLP-1R inv ag 3.2µM (no result: TSHR antagonist, GLP-1R agonist)
COc1ccc2oc(-c3ccc(C)c(NC(=O)c4cccnc4)c3)nc2c1	none (no result: TSHR antagonist, GLP-1R agonist)
FC(F)(F)c1ccc(Oc2ccc3ccccc3c2Br)nc1	GLP-1R inv ag 10µM
COc1cc(/C=C2\CCC/C(=C\c3ccc(O)c(OC)c3)C2=O)ccc1O	GLP1R cytotox 8.9µM, GLP-1R inv ag inconclusive
COc1ccc(C=O)cc1Cn1ccnc1	none
O=C(CSc1nnc(-c2ccco2)n1Cc1ccccc1)OC1CCCCC1	GLP-1R inv ag 10µM
S=C(Nc1ccc(Cl)cc1)NC1CC2CCC(C1)N2Cc1ccccc1 (centres undefined)	GLP-1R inv ag 7.1µM
COc1ccc(C(C)C)cc1S(=O)(=O)N1CCN(c2ccccc2)CC1	GLP-1R inv ag 8.9µM
Cc1ccc(NS(=O)(=O)c2ccc(-n3cccn3)cc2)c(C)c1	GLP-1R inv ag 10µM
Cc1sc(NC(=O)c2ccco2)c(C(c2cccnc2)N2CCC(C)CC2)c1C (centres undefined)	GLP-1R inv ag 8.9µM
CCc1nnc(SCC(=O)N(C)c2ccccc2)c2cc3sccc3n12	none (no result: TSHR antagonist, GLP-1R agonist)
Cc1ccc(OCC(=O)Nc2cccc(OCc3cc(=O)n4ccccc4n3)c2)cc1C	none (no result: TSHR antagonist, GLP-1R agonist)
Cc1cccc(-n2nc(C)c(C(=O)Nc3cc(C)ccc3C)c2-n2cccc2)c1	none (no result: TSHR antagonist, GLP-1R agonist)
CC1(C)c2ssc(=S)c2-c2ccccc2N1C(=O)c1ccco1	TSHR antagonist -74
COc1cc(OC)c(NS(=O)(=O)c2c(C(=O)N3CCCCCC3)c(C)n(C)c2C)cc1Cl	none (no result: TSHR antagonist, GLP-1R agonist)
CN(C)CCCN(C(=O)c1ccc2ccccc2c1)c1nc2cc3c(cc2s1)OCO3	GLP1R cytotox inconclusive, GLP-1R inv ag inconclusive
CCN(CC)CCNC(=O)C1CCN(S(=O)(=O)c2c(C)noc2/C=C/c2ccccc2F)CC1	GLP1R cytotox inconclusive, GLP-1R inv ag 3.2µM!
Cc1cc(C(F)(F)F)n2[nH]c(=O)c(N=Nc3ccccc3)c2n1	PTHR1 ag 18µM, GLP1R cytotox inconclusive
Cc1ccccc1C(=O)Nc1nnc(S(=O)(=O)N2c3ccccc3CC2C)s1 (centres undefined)	GLP-1R inv ag 11.2µM (no result: TSHR antagonist, GLP-1R agonist)
CC(C)(C)N(Cc1ccccc1)C(=O)c1cc2ccccc2o1	GLP-1R inv ag 2.2µM
O=C(O)c1ccc(S(=O)(=O)NN=Cc2c[nH]c3ccccc23)cc1	none (no result: TSHR antagonist)
Cc1ccc(NC(=O)CN(C)C(=O)Cc2ccc(Cl)cc2Cl)cc1	GLP-1R inv ag inconclusive
CC(=O)c1ccc(NC(=O)c2cnn3ccccc23)cc1	GLP-1R inv ag 2.5µM
COc1ccc(-c2cc3c(=O)n(CC(=O)Nc4cc(F)ccc4F)ccn3n2)cc1OC	none (no result: TSHR antagonist, GLP-1R agonist)
O=C(OCC1OC(OC(=O)c2cc(O)c(O)c(OC(=O)c3cc(O)c(O)c(O)c3)c2)[C@@H](OC(=O)c2cc(O)c(O)c(OC(=O)c3cc(O)c(O)c(O)c3)c2)C(OC(=O)c2cc(O)c(O)c(OC(=O)c3cc(O)c(O)c(O)c3)c2)C1OC(=O)c1cc(O)c(O)c(OC(=O)c2cc(O)c(O)c(O)c2)c1)c1cc(O)c(O)c(OC(=O)c2cc(O)c(O)c(O)c2)c1 (some centres undefined)	none (no result: TSHR antagonist, PTHR1 ag, GLP1R cytotox, GLP-1R inv ag)
COc1ccccc1N1CCN(C(=O)c2cnc(N3CCCCC3)c3ccccc23)CC1	GLP1R cytotox inconclusive, GLP-1R inv ag 3.5µM (no result: TSHR antagonist, GLP-1R agonist)
CC(=O)C1=C(O)C(=O)N(c2cc(C(C)(C)C)on2)C1c1ccc(C(C)C)cc1 (centres undefined)	none
Cc1ccc(NC(=O)C2CCCN(S(=O)(=O)c3ccc4c(c3)oc(=O)n4C)C2)cc1Cl (centres undefined)	none (no result: TSHR antagonist)
COC(=O)c1c(NC(=O)CSc2nc3ccccc3c(=O)n2Cc2ccco2)sc(C)c1C	none
CN(C)CCCN(C(=O)c1ccc2c(c1)CCCC2)c1nc2ccc(Cl)cc2s1	GLP-1R inv ag 5µM
CCN(c1ccccc1)S(=O)(=O)c1ccc(C(=O)N(CCCN(C)C)c2nc3cc4c(cc3s2)OCO4)cc1	GLP1R cytotox inconclusive, GLP-1R inv ag 3.5µM
CN(C(=O)Cc1c[nH]c2ccccc12)C(C(=O)Nc1ccc2c(c1)OCO2)c1ccccc1 (centres undefined)	GLP-1R inv ag inconclusive
Cc1nc(Nc2nc(CSc3nc4ccccc4[nH]3)cc(=O)[nH]2)nc2ccccc12	GLP1R cytotox inconclusive, GLP-1R inv ag 1.1µM
CCOc1ccc2nc(N(CCCN(C)C)C(=O)c3ccc4c(c3)CCCC4)sc2c1	PTHR1 ag inconclusive, GLP1R cytotox inconclusive, GLP-1R inv ag inconclusive
COc1ccc(NC(=O)c2nc(SC)ncc2Cl)cc1	none
CC(C)(CC(=O)NCc1ccc(Cl)cc1Cl)CC1=NS(=O)(=O)c2ccccc2N1	GLP1R cytotox inconclusive, GLP-1R inv ag 8.9µM (no result: TSHR antagonist)
CCSc1nnc2c(n1)OC(c1cc(OC)c(OC)c(OC)c1)Nc1ccccc1-2 (centres undefined)	none (no result: TSHR antagonist, GLP-1R agonist)

High-throughput results (PubChem)
